Results as given in ChEMBL document CHEMBL1157539, “Thousands of chemical starting points for antimalarial lead identification” (Nature, 2010).

Assays:
Type in all cases: functional
Plasmodium falciparum [1] = test: GSK_TCMDC: Inhibition of Plasmodium falciparum 3D7 in whole red blood cells, using parasite LDH activity as an index of growth. Test compounds present at 2uM
Plasmodium falciparum [2] = test: GSK_TCMDC: Inhibition of Plasmodium falciparum Dd2 in whole red blood cells, using parasite LDH activity as an index of growth. Test compounds present at 2uM
HepG2 = test: GSK_TCMDC: Percent inhibition of human HepG2 cell line. Test compounds present at 10uM.

Compound | Inhibition (Plasmodium falciparum [1]) | Inhibition (Plasmodium falciparum [2]) | Inhibition (HepG2)
CN1CCN(C(C(=O)NCc2cc(Cl)cc(Cl)c2)c2ccccc2-c2ccsc2)CC1 (stereo not given) | 95% | 80% | 11%
COc1ccc(CCn2c(=N)c(C(=O)NC3CCCC3)cc3c(=O)n4ccccc4nc32)cc1 | 99% | 34% | 11%
Cc1cccc2nc(-c3cccc(-c4ccc(CNCc5ccc(S(C)(=O)=O)cc5)cc4)c3)[nH]c12.O=C(O)C(F)(F)F | 100% | 98% | 8%
CCc1nc(N)nc(N)c1-c1ccc(C(C)(C)C)cc1 | 94% | 0% | 27%
CN(C)c1ccc(CN2CCC(NC(=O)c3ccc(-c4cccc(C(F)(F)F)c4)s3)CC2)cc1.O=C(O)C(F)(F)F | 97% | 40% | 90%
COc1cccc(O)c1CN1CCC2(CCCN(Cc3ccc(F)cc3)C2)C1 (stereo not given) | 98% | 72% | 21%
COc1cccc(CNC(=O)c2cnc(N3CCN(c4ccncc4)CC3)c(Cl)c2)c1.O=C(O)C(F)(F)F | 89% | 12% | 25%
Cc1cc(N[C@@H](Cc2ccccc2)C(=O)NCc2cccs2)nc(Nc2ccccc2)n1.O=C(O)C(F)(F)F | 96% | 36% | 3%
Cn1cncc1C(=O)Nc1cccc(-c2ccc(-c3nc4ccccc4[nH]3)s2)c1 | 100% | 25% | 0%
COc1cc(C2Nc3ccc4ccccc4c3C3=C2C(=O)CC(C)(C)C3)ccc1Oc1ccc([N+](=O)[O-])cc1C#N (stereo not given) | 99% | 94% | 8%
